Screens deposited in PubChem by several laboratories.
The list is not random: actives were taken first. Their share in the collection is about 1.3%.
PfHsp40 rescue: restores yeast growth despite PfHsp40 toxicity; actives 0.68% (n = 340,000); growth rescue, % at 12.5 µM; S. cerevisiae expressing PfHsp40, growth rescue, ATP luminescence; in the data active = growth rescue above about 28%, passing the limit was not always enough; inconclusive = no clear call, values can overlap the other calls;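 note: yeast W303a lacking pdr1 and pdr3 grown in galactose medium; growth measured after three days at 30 °C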
Sa ugtP lethal: kills S. aureus RN4220 lacking UgtP. S. aureus RN4220 ugtP deletion, OD600 growth, 16 h. growth inhibition, % (test concentration not listed). actives 0.54% (n = 330,000). AID 1259309; in the data active = growth inhibition above about 68%
BJeLR lethal: kills HRASV12-expressing BJeLR cells. BJeLR (HRASV12) viability, CellTiter-Glo ATP luminescence, 48 h. inhibition, % (test concentration not listed). actives 0.17% (n = 300,000). AID 1554; in the data active = inhibition above about 50%; inconclusive = no clear call, values can overlap the other calls
3CLpro inhibitor: SARS-CoV 3CLpro protease inhibition. AID 1706. actives 0.14% (n = 290,000). P0C6X7. recombinant SARS-CoV 3CLpro, quenched FRET peptide cleavage. inhibition, % at 6 µM; in the data active = inhibition above about 12%
RN4220 kill: kills Staphylococcus aureus RN4220; S. aureus RN4220 growth, OD600, 16 h; inhibition, % (concentration not given with the values); actives 0.33% (n = 330,000); in the data active = inhibition above about 85%
Hits are given with their value; – = inactive; ? = inconclusive; · = no result given.

SMILES	PfHsp40 rescue	Sa ugtP lethal	BJeLR lethal	3CLpro inhibitor	RN4220 kill
O=C(O)c1ccccc1-c1c2cc(I)c(=O)c(I)c-2oc2c(I)c(O)c(I)cc12	34	–	·	·	–
Cc1cc(C)nc(SCc2cc(=O)c(OC(=O)c3ccc(S(=O)(=O)N(C)C)cc3)co2)n1	90	–	–	–	–
COc1ccc(-c2csc(Nc3ccccc3)n2)cc1	57	–	–	–	–
COc1ccccc1C(=O)Nc1ccc(C)cc1C(=O)c1ccccc1	–	93	–	–	–
N#CCSc1nc(-c2ccccc2)cs1	35.5	–	–	–	–
CCOC(=O)c1csc(NC(=O)c2ccc(C#N)cc2)n1	–	–	–	–	–
O=C(NN=Cc1cccc(F)c1)c1c(O)c2ccccc2[nH]c1=O	·	100	·	·	99
CCOC(=O)CN=C1CC(C)(C)CC2=C1Sc1ncnc(N(C)C)c1N2	–	–	–	–	–
CCCCOc1cccc(-c2cc(C(=O)NNC(=S)NCC)c3ccccc3n2)c1	47	–	–	–	–
C#CCOCCOCCOCCNc1nc(N2CCN(C(=O)[C@H](CCCCN)n3cc([C@@H](N)C(C)CC)nn3)CC2)nc(N2CCN(C(=O)[C@H](Cc3cc4ccccc4[nH]3)n3cc([C@@H](N)CC(C)C)nn3)CC2)n1 (stereo partly specified)	39	·	–	–	·
Cc1ccc(S(=O)(=O)Nc2ccc3ccccc3c2)cc1	–	–	·	·	–
COc1c(F)c(F)cc2c(=O)c(C(=O)O)cn(C3CC3)c12	–	–	–	–	–
NC(=O)COC(=O)c1oc2ccccc2c1CSc1ccc(Cl)cc1	–	96.2	–	–	–
COCC(=O)N1CCC(Oc2ccc(C(=O)NCc3cc(C)n(C)n3)cc2)CC1	–	–	–	–	–
COc1ccccc1NS(=O)(=O)c1cc(NC(=O)Nc2ccccc2)ccc1N1CCCCC1	45.8	–	·	–	–
O=C(N/N=C/c1cn(-c2ccccc2)nc1-c1cccs1)c1ccccc1F	201.4	·	–	–	·
O=C1SC(Cc2ccccc2)C(=O)N1c1ccccc1 (stereo unspecified)	·	–	89.2	–	–
O=C(c1ccc([N+](=O)[O-])c(CS(=O)(=O)c2ccc(Cl)cc2)c1)N1CCCC1	40.8	–	–	–	–
COC(=O)C1Cc2ccccc2CN1C(=O)CCl (stereo unspecified)	41.1	–	–	–	–
CCc1nc(SCC(=O)Nc2ccc3c(c2)OCCO3)c2oc3ccccc3c2n1	–	–	–	–	–
O=Cc1cc(N=Nc2ccccc2Cl)ccc1O	211.1	–	–	–	–
CCCC[C@@H]1CNC(=O)C(=O)N1CCCc1cc(OC)c(OC)c(OC)c1	–	·	–	·	·
CCCn1nc(NC(=O)c2cccs2)c2cc3cc(C)ccc3nc21	48	·	–	–	·
O=C(NN=Cc1ccc([N+](=O)[O-])cc1)c1ccncc1	–	–	·	·	–
C[C@@]12CCC3[C@@](CCC4[C@@]3(C)CCC[C@@]4(C)C(=O)NC3CCCCC3)(CC1=O)C2 (stereo partly specified)	–	–	·	·	–
SMILES	PfHsp40 rescue	Sa ugtP lethal	BJeLR lethal	3CLpro inhibitor	RN4220 kill
COc1ccc(N(CC(=O)NN=Cc2cccs2)S(=O)(=O)c2ccc(OC)c(OC)c2)cc1	·	–	·	·	–
C=CCNC(=S)N1CCC(Cc2ccccc2)CC1	91	–	–	–	–
CCn1ccnc1[C@@H]1C[C@H]2CN(Cc3ccccc3OC)C(=O)[C@]23CCCN13	–	–	–	–	–
CC(C)(C)c1cc(CCC(=O)NNC(=S)NC(=O)c2ccccc2)cc(C(C)(C)C)c1O	508	89	–	–	–
CC1=C(C(=O)O)N2C(=O)C(NC(=O)CCCC(=O)O)C2SC1 (stereo unspecified)	–	–	–	–	–
Cc1nnc(SCC2=C(C(=O)O)N3C(=O)C(NC(=O)Cn4nc(C(F)F)cc4C)C3SC2)s1 (stereo unspecified)	–	101	–	–	100
CCCOc1ccc(CSCCNC(=S)Nc2ccccc2)cc1	215.8	–	–	–	–
CCOc1ccc2c(c1)sc(N)[n+]2Cc1cc(C)cc2cccnc12	–	–	–	–	–
COc1ccc(/C=C/C(=O)OCC(=O)NC2CCCC(C)C2C)c(OC)c1 (stereo unspecified)	–	85.1	·	·	–
O=C(c1ccc(Cl)cc1)C(CN1CCCC1)c1ccccc1 (stereo unspecified)	–	87	–	–	–
CC1CCC(C(C)C)C(OC(=O)Cn2c(-c3ccc(Cl)cc3)[n+](C)c3ccccc32)C1 (stereo unspecified)	–	100	–	–	100
COc1cccc(NCc2cc(=O)oc3cc(C)c(O)cc23)c1	·	100	–	–	97
CNC(=S)N(CCc1c(C)[nH]c2ccc(C)cc12)Cc1cc(OC)c(OC)c(OC)c1	–	–	–	–	–
COc1ccc([N+](=O)[O-])c(S(=O)(=O)c2ccc(Cl)cc2)n1	50	100	–	–	100
CCOC(=O)c1sc(NC(=O)c2cccs2)cc1C	–	–	–	–	–
CCCCCC(=O)Nc1cc(S(=O)(=O)O)cc2cc(S(=O)(=O)O)cc(O)c12	–	·	·	·	·
Cc1ccc(C(=O)CC(=O)c2cccc(F)c2)c(O)c1	396	94	–	–	88
CC(=O)c1c(C(C)=O)c(C)n(-c2cccc([N+](=O)[O-])c2)c1C	–	–	–	–	–
O=c1[nH]c(=O)n(C2OC(CO)C(O)C2O)cc1F (stereo unspecified)	203.0	·	·	·	·
CNc1cccc2c1C(=O)c1ccccc1C2=O	–	·	–	–	·
Cc1onc(-c2ccccc2)c1C(=O)N[C@@H]1C(=O)N2C1SC(C)(C)[C@@H]2C(=O)O (stereo partly specified)	–	·	·	·	·
CCn1c(=O)c(C(=O)NCCCc2ccccc2)c(O)c2ccccc21	–	–	–	–	–
CC1(C)CC(=O)C(C2C3=C(CC(C)(C)CC3=O)Oc3c(Br)cc(Br)cc32)=C(O)C1 (stereo unspecified)	55	–	–	–	–
CC(C)(C)C(=O)NC(=S)Nc1ccc(F)cc1	–	–	–	–	–
COc1ccc(-c2cn[nH]c2-c2ccc(OC)cc2O)cc1	–	–	–	–	–
SMILES	PfHsp40 rescue	Sa ugtP lethal	BJeLR lethal	3CLpro inhibitor	RN4220 kill
C=CCc1cc(C(=O)N2CCCCC2)ccc1O	–	–	–	–	–
CC(/C=C/c1ccc2c(c1)OCO2)=N/NC(=O)c1ccc(C)nc1	–	·	–	–	·
CCc1ccc2[nH]c3nc(SCC(=O)NNC(=O)c4ccc(C(C)(C)C)cc4)nnc3c2c1	–	85.1	–	–	–
Cc1cc(C)n2c(=O)c3ccc(Cl)cc3nc2c1C#N	–	–	–	–	–
CC(C)CCn1c2ccccc2c2cc(CC(N)=O)ccc21	–	83	–	–	–
Cc1sc2ncnc(SCC(=O)NCC(C)C)c2c1C	–	–	–	–	–
COc1ccccc1C1CCN(c2cc(O)ccc2[N+](=O)[O-])CC1	123.8	–	–	–	–
COc1ccc(C(=O)Nc2nc(-c3cccs3)cs2)cc1	–	·	–	–	·
C#CC[N+](C)(C)CCCCCCCCCCCC	–	99	–	–	99
